From PubChem BioAssay (NCATS)
Records with an inconclusive call do not appear. The source made the active and inactive calls. Calls follow the shape of the dose curve; as a rule, active = well fitted inhibition curve with a large enough effect in the signal ratio, with a control signal flat (not every such curve was filed as active); inconclusive = small, poorly fitted or top-dose-only effect, or effect the other way, or a change in a side signal; inactive = flat fitted curve, though single readings scatter; the % refers to the signal ratio.

Target: Peroxisome proliferator-activated receptor gamma (Homo sapiens) (UniProt P37231)
Sequence (P37231 whole entry, looked up): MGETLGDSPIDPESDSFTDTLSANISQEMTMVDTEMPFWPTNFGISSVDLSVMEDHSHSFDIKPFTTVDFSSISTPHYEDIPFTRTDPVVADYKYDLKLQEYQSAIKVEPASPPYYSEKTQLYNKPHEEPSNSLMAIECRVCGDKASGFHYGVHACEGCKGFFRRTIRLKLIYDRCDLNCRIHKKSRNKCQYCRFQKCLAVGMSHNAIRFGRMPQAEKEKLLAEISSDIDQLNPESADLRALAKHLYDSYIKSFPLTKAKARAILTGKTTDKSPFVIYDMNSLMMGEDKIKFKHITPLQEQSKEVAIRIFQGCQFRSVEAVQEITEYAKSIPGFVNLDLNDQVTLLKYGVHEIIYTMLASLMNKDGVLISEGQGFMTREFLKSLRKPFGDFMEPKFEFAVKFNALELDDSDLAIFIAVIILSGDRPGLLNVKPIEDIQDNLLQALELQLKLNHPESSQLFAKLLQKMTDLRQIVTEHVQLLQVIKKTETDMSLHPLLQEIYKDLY
Test: qHTS assay for small molecule antagonists of peroxisome proliferator-activated receptor gamma signaling (AID 588537);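 as to activity, negative = inhibition: reporter cells co-stimulated with 50 nM rosiglitazone agonist during compound treatment; % of control where 0% means no effect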
Settings: HEK293 PPARg-UAS-bla, beta-lactamase ratio, antagonist mode; series mostly up to 76.8 µM; activity, negative = inhibition: at the top concentration
Description: NIH Chemical Genomics Center [NCGC]
U.S. Environmental Protection Agency [EPA]
National Institutes of Environmental Health Sciences [NIEHS]
National Toxicology Program [NTP]
The Peroxisome proliferator-activated receptors (PPARs) are lipid-activated transcription factors of the nuclear receptor superfamily with three distinct subtypes namely PPAR alpha, PPAR delta (also called PPAR beta) and PPAR gamma. All these subtypes heterodimerizes with Retinoid X receptor (RXR) and these heterodimers regulate transcription of various genes. PPAR-gamma (glitazone receptor) ligands have been used in the treatment of type 2 diabetes and dyslipidaemia. It is involved in the regulation of glucose and lipid metabolism. PPAR-gamma activates certain genes like Paraoxonase 1 which is responsible for hydrolyzing organophosphates. PPAR-gamma ligands may also be therapeutically important in the treatment of coronary artery disease, obesity and cancer and atherosclerosis.
NCGC Assay Protocol Summary
Using a beta-lactamase reporter-gene under control of Peroxisome Proliferator-Activated-gamma (PPAR-gamma) response element, a cell-based assay [GeneBLAzer PPAR-gamma-UAS-bla assay developed by Invitrogen] was used to measure PPAR-gamma ligands signaling. GeneBLAzer PPAR-gamma-UAS-bla-HEK293 cells were used with assay medium containing 1% charcoal/dextran treated FBS. The assay was performed in clear bottom black Greiner 1536-well plates. Library compounds were measured for their ability to inhibit the reporter gene activity. Compounds were screened in a titration series in 1536-well format. The fluorescence intensity (405 nm excitation, 460/530 nm emission) was measured using an EnVision plate reader. Data was normalized relative to Rosiglitazone control (50 nM, 100%), and DMSO only wells (basal, 0%). Concentration-response titration points for each compound were fitted to the Hill equation yielding concentrations of half-maximal inhibition (IC50) and maximal response (efficacy) values.
qHTS protocol for PPAR-gamma beta-lactamase assay in antagonist mode
[Step] [Parameter] [Value] [Description]
1. Reagent; 5 uL; 3000 cells/well
2. Incubation; 37 C for 6-6.5 hrs
4. Controls (GW9662, PPAR-gamma antagonist); 23 nL,
5. Agonist (Stimulator); 1uL; Rosiglitazone at 50 nM (final) concentration
6. Incubation; 37 C for 16 hrs
7. Detection reagent; 1 uL of CCF4-dye
8. Incubation; RT for 2 hrs
9. Detection; Fluorescence; Envision plate reader

Compound	activity, negative = inhibition	Potency
O=C(O)Cc1cccc2ccccc12	4.96% (inactive)	–
CCCNC(=O)NS(=O)(=O)c1ccc(Cl)cc1	8.77% (inactive)	–
O=c1cc(-c2ccc(O)cc2)oc2cc(O)cc(O)c12	–	44.7 µM (active)
CCn1cc(C(=O)O)c(=O)c2ccc(C)nc21	–	inactive
CCCCC1C(=O)N(c2ccccc2)N(c2ccccc2)C1=O	-0.484% (inactive)	–
O=c1c(O)c(-c2ccc(O)cc2)oc2cc(O)cc(O)c12	–	inactive
O=C1NC(=O)C(c2ccccc2)(c2ccccc2)N1	-3.46% (inactive)	–
CC/C(=C(\c1ccccc1)c1ccc(OCCN(C)C)cc1)c1ccccc1	-19.8% (inactive)	–
O=c1c(-c2ccc(O)cc2)coc2cc(O)ccc12	-9.99% (inactive)	–
O=C(O)c1cc(-c2ccccc2)nc2ccccc12	-3.6% (inactive)	–
CC(=O)c1ccc(S(=O)(=O)NC(=O)NC2CCCCC2)cc1	8.45% (inactive)	–
